In the library only some 0.84% were active in any assay of this set; here they are far more common.
SRC2 TRFRET art: TR-FRET signal artefacts, primary screen, artefact control for PPARgamma SRC-2 agonist project, biochemical; TR-FRET ratio at 8 µM; TR-FRET artefact counter-screen; hits give high values; 200,000 compounds, 0.4% hits
PPARg SRC-3 ag: PPARgamma agonists recruiting SRC-3 coactivator, primary screen, biochemical; Peroxisome proliferator-activated receptor gamma (Homo sapiens), P37231; biochemical PPARgamma/SRC-3 coactivator recruitment assay; activation, % at 8 µM; 200,000 compounds, 0.26% hits; AID 731, 2007; in the data active means activation above about 23%;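 further: 0% = DMSO and 100% = reference agonist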
Target sequence (P37231 whole entry, looked up): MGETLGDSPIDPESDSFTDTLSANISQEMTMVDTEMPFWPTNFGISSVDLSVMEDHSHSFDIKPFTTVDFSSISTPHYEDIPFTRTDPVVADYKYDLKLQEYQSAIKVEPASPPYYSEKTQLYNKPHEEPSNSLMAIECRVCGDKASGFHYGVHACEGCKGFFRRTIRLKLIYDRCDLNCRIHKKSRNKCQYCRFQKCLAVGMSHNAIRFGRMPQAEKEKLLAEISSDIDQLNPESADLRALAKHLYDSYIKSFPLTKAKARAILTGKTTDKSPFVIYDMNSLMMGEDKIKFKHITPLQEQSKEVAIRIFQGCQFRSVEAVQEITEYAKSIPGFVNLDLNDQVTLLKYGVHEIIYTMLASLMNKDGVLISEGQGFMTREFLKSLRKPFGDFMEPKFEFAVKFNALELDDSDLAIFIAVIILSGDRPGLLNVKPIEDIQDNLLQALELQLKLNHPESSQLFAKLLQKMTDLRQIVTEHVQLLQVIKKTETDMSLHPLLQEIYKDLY
PPARg SRC1 recr: PPARgamma agonists recruiting SRC-1 coactivator, primary screen, biochemical; PPARgamma-SRC-1 coactivator recruitment biochemical assay; 200,000 compounds, 0.41% hits; AID 631, 2007; activation, % at 8 µM; in the data active means activation above about 19%;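 further: 0% = DMSO and 100% = reference agonist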
SRC1 TRFRET art: TR-FRET detection interference compounds, primary screen, artefact control for PPARgamma SRC-1 recruitment agonists, biochemical, TR-FRET emission ratio | AID 1051, 2008 | TR-FRET detection artefact counter-screen; hits give high values | 99,000 compounds, 0.34% hits | TR-FRET ratio at 8 µM; in the data active means TR-FRET ratio above about 2300
PPARg SRC2 recr: agonists of PPARg-SRC-2 recruitment, primary screen, biochemical, HTS; Peroxisome proliferator-activated receptor gamma (Homo sapiens), P37231; PPARgamma LBD-SRC-2 recruitment; activation, % at 8 µM; 200,000 compounds, 0.34% hits; AID 1032, 2008; in the data active means activation above about 22%;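 further: 0% = vehicle and 100% = reference agonist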
SRC3 TRFRET art: TR-FRET detection interference compounds, artefact control for PPARgamma SRC-3 recruitment agonists, biochemical, TR-FRET ratio | TR-FRET artefact counter-screen, PPARgamma/SRC-3 format; hits give high values | TR-FRET ratio at 8 µM | 99,000 compounds, 0.39% hits
PPARg SRC2 ag: agonists of PPARgamma SRC-2 coactivator recruitment, confirmation, biochemical, HTS; shares compounds with PPARg SRC-3 ag; biochemical SRC-2 recruitment by PPARgamma; activation, % at 8 µM; 790 compounds, 52% hits; AID 1297, 2008; in the data active means activation above about 22%;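 further: 0% = vehicle alone and 100% = reference agonist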
PPARg SRC1 conf: PPARgamma agonists recruiting SRC-1 coactivator, confirmation, biochemical | shares compounds with PPARg SRC-3 ag | PPARgamma–SRC-1 coactivator recruitment biochemical assay | activation, % at 8 µM | 790 compounds, 43% hits | AID 1300, 2008; in the data active means activation above about 20%;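 further: 0% = vehicle wells and 100% = reference agonist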
PPARg SRC3 conf: PPARgamma-driven SRC-3 coactivator recruitment agonists, confirmation, biochemical. shares compounds with PPARg SRC-3 ag. biochemical PPARgamma-SRC-3 coactivator recruitment, agonist mode. activation, % at 8 µM. 790 compounds, 29% hits; in the data active means activation above about 24%;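 further: 0% = vehicle wells and 100% = reference agonist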
The depositor's hits bear a star. Unless noted, no stated cut-off is given here; in the data, active means TR-FRET ratio above about 2000; inactive means the rest.

What do the screens show for `COc1ccccc1C1CC(c2ccccc2)=NN1C(=S)Nc1ccccc1` (stereo not drawn)?
SRC2 TRFRET art: 2595*; PPARg SRC-3 ag: 22.7*; PPARg SRC1 recr: 43.1*; SRC1 TRFRET art: 3073*; PPARg SRC2 recr: 37.3*; SRC3 TRFRET art: 2517*; PPARg SRC2 ag: 69.8*; PPARg SRC1 conf: 51.4*; PPARg SRC3 conf: 44.2*

What do the screens show for `CC1CCCCC1NC(=O)CSc1nnc(-c2ccccc2)n1N` (stereo not drawn)?
SRC2 TRFRET art: 1677; PPARg SRC-3 ag: 4.4; PPARg SRC1 recr: 4.6; SRC1 TRFRET art: 2092; PPARg SRC2 recr: 8.6; SRC3 TRFRET art: 1593

What do the screens show for `COc1ccc(CCC(=O)NNC(=S)Nc2cccc(C(C)=O)c2)cc1`?
SRC2 TRFRET art: 1567; PPARg SRC-3 ag: -3.1; PPARg SRC1 recr: 9.6; SRC1 TRFRET art: 1830; PPARg SRC2 recr: 4.5; SRC3 TRFRET art: 1695

Results for COC(=O)c1sccc1NC(=O)CN(C)NS(=O)(=O)c1ccc(F)cc1 ?
SRC2 TRFRET art: 1593; PPARg SRC-3 ag: 2.7; PPARg SRC1 recr: 4.9; PPARg SRC2 recr: 9.9

How did C=CCn1c(-c2csc(-c3ccc(Cl)cc3)n2)n[nH]c1=S do in these assays?
SRC2 TRFRET art: 1851; PPARg SRC-3 ag: 12.6; PPARg SRC1 recr: 7.1; PPARg SRC2 recr: 10.2

How did COC1Cc2ccccc2N(C(=O)N2CCN(CCO)CC2)c2ccccc21 (stereo not drawn) do in these assays?
SRC2 TRFRET art: 1731; PPARg SRC-3 ag: 0.9; PPARg SRC1 recr: 19.0*; PPARg SRC2 recr: 9.1; PPARg SRC2 ag: 1.1; PPARg SRC1 conf: -1.4; PPARg SRC3 conf: -0.2

What do the screens show for `COc1cc(C(=O)N/N=c2/sc3ccccc3n2C)cc(OC)c1OC`?
SRC2 TRFRET art: 1548; PPARg SRC-3 ag: 0.5; PPARg SRC1 recr: -3.2; SRC1 TRFRET art: 1686; PPARg SRC2 recr: 0.5; SRC3 TRFRET art: 1477

Results for CC(=O)Nc1cc(C(=O)N2CCc3ccccc3C2)ccc1Sc1ccc(F)cc1 ?
SRC2 TRFRET art: 1408; PPARg SRC-3 ag: 0.5; PPARg SRC1 recr: 1.1; SRC1 TRFRET art: 1753; PPARg SRC2 recr: -1.5; SRC3 TRFRET art: 1584

Results for CCCC1O[C@@H]2CC3C4CCC5=CC(=O)C=C[C@]5(C)C4C(OC(C)=O)C[C@]3(C)[C@]2(C(=O)COC(C)=O)O1 (stereo partly drawn) ?
SRC2 TRFRET art: 1573; PPARg SRC-3 ag: 47.1*; PPARg SRC1 recr: 60.4*; PPARg SRC2 recr: 38.2*; PPARg SRC2 ag: 41.9*; PPARg SRC1 conf: 49.0*; PPARg SRC3 conf: 48.1*

Results for S=c1[nH]cnc2sc(-c3ccccc3)cc12 ?
SRC2 TRFRET art: 2602*; PPARg SRC-3 ag: 30.1*; PPARg SRC1 recr: 46.4*; SRC1 TRFRET art: 3261*; PPARg SRC2 recr: 51.7*; SRC3 TRFRET art: 2631*; PPARg SRC2 ag: 33.0*; PPARg SRC1 conf: 22.2*; PPARg SRC3 conf: 20.7

What do the screens show for `CCn1c(=O)cc(OCC(=O)NCc2cccnc2)c2ccccc21`?
SRC2 TRFRET art: 1642; PPARg SRC-3 ag: 0.7; PPARg SRC1 recr: 4.2; PPARg SRC2 recr: -0.9

How did O=C(O)CSc1nc(C(F)(F)F)cc(=O)n1-c1ccccc1 do in these assays?
SRC2 TRFRET art: 1467; PPARg SRC-3 ag: 7.4; PPARg SRC1 recr: 3.6; PPARg SRC2 recr: -0.3

Results for O=C(COc1ccc2ccccc2c1Br)NNC(=O)Nc1ccccc1 ?
SRC2 TRFRET art: 2408*; PPARg SRC-3 ag: 25.7*; PPARg SRC1 recr: 21.1*; PPARg SRC2 recr: 28.4*; PPARg SRC2 ag: 20.9; PPARg SRC1 conf: 13.3; PPARg SRC3 conf: 14.4

How did COc1ccc(/C(O)=C2\C(=O)C(=O)N(c3cc(C)on3)C2c2ccccc2OC)cc1 (stereo not drawn) do in these assays?
SRC2 TRFRET art: 2135*; PPARg SRC-3 ag: 24.7; PPARg SRC1 recr: 19.2*; PPARg SRC2 recr: 31.9*; PPARg SRC2 ag: 30.7*; PPARg SRC1 conf: 25.1*; PPARg SRC3 conf: 19.3

How did S=c1nc[nH]c2c1[nH]c1ccccc12 do in these assays?
SRC2 TRFRET art: 2670*; PPARg SRC-3 ag: 48.3*; PPARg SRC1 recr: 29.4*; PPARg SRC2 recr: 37.6*; PPARg SRC2 ag: 15.3; PPARg SRC1 conf: 5.0; PPARg SRC3 conf: 10.8

How did O=C(O)c1cc(-c2cccnc2)nc2ccc(Br)cc12 do in these assays?
SRC2 TRFRET art: 1853; PPARg SRC-3 ag: 12.9; PPARg SRC1 recr: 24.9*; SRC1 TRFRET art: 2326*; PPARg SRC2 recr: 15.8; SRC3 TRFRET art: 2133*; PPARg SRC2 ag: 13.9; PPARg SRC1 conf: 6.0; PPARg SRC3 conf: 10.1

How did O=C(Sc1nnc(-c2ccccc2)o1)N1c2ccccc2Sc2ccccc21 do in these assays?
SRC2 TRFRET art: 1691; PPARg SRC-3 ag: 25.2; PPARg SRC1 recr: 16.5; PPARg SRC2 recr: 31.1*; PPARg SRC2 ag: 48.4*; PPARg SRC1 conf: 33.6*; PPARg SRC3 conf: 32.8*

Results for c1ccc2nc(-c3ccc(N4CCOCC4)cc3)ccc2c1 ?
SRC2 TRFRET art: 1544; PPARg SRC-3 ag: 71.4*; PPARg SRC1 recr: 50.8*; PPARg SRC2 recr: 6.2; PPARg SRC2 ag: 7.8; PPARg SRC1 conf: 6.6; PPARg SRC3 conf: 5.7

What do the screens show for `COC(=O)c1sc(N2C(=O)C(O)=C(C(=O)c3ccc(C)o3)C2c2ccc(F)cc2)nc1C` (stereo not drawn)?
SRC2 TRFRET art: 2303*; PPARg SRC-3 ag: 19.8; PPARg SRC1 recr: 30.5*; PPARg SRC2 recr: 26.4*; PPARg SRC2 ag: 30.0*; PPARg SRC1 conf: 22.8*; PPARg SRC3 conf: 19.0

Results for CC(=O)c1cc(NC(=O)c2ccc(Cl)cc2)c(=O)oc1/C=C/N(C)C ?
SRC2 TRFRET art: 1524; PPARg SRC-3 ag: 11.7; PPARg SRC1 recr: 19.7*; PPARg SRC2 recr: 6.0; PPARg SRC2 ag: 11.6; PPARg SRC1 conf: 7.6; PPARg SRC3 conf: 8.7

How did CCc1ccc(C2CC(=O)N3CN(c4ccccc4)CSC3=C2C#N)cc1 (stereo not drawn) do in these assays?
SRC2 TRFRET art: 1752; PPARg SRC-3 ag: 15.6; PPARg SRC1 recr: 5.3; PPARg SRC2 recr: 9.1
